Measured values as given in the supplement of paper PMC12067093, “Discovery and optimisation of a covalent ligand for TRIM25 and its application to targeted protein ubiquitination” (Chemical Science, 2025).
Targets with the largest changes are over-represented here; the source holds about 21,000 in all.

Compound: CC1Cc2ccccc2N1C(=O)C1CCCN(C1)C(=O)CCl (mixture of isomers) [TRIM25 ligand 11 (diastereomer mixture)]
Experiment: probe-labelled cysteine peptide fold change vs DMSO (competition) (log2 fold change); higher = less target engagement (more negative = stronger competition)
Conditions: THP-1, incubation time: 4 h
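Further: competitive chemoproteomic profiling in live THP-1 cells with an iodoacetamide desthiobiotin (IA-DTB) probe, comparing probe-labelled peptide intensities in compound-treated cells against DMSO-treated controls.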

Chain of UniProt Q8IV63 (Q8IV63 whole entry, looked up): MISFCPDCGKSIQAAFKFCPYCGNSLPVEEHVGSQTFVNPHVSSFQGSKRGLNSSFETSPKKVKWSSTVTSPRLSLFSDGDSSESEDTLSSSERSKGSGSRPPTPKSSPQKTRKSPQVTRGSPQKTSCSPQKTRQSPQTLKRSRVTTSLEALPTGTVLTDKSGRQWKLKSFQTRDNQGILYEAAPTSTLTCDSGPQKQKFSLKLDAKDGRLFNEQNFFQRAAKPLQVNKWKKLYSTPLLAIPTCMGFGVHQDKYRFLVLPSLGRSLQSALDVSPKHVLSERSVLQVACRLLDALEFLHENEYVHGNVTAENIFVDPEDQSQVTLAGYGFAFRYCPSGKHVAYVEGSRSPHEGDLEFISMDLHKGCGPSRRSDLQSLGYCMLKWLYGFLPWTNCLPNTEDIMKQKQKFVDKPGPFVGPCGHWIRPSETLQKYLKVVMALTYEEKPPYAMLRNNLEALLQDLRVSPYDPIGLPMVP
Chain of UniProt Q9P253 (Q9P253 whole entry, looked up): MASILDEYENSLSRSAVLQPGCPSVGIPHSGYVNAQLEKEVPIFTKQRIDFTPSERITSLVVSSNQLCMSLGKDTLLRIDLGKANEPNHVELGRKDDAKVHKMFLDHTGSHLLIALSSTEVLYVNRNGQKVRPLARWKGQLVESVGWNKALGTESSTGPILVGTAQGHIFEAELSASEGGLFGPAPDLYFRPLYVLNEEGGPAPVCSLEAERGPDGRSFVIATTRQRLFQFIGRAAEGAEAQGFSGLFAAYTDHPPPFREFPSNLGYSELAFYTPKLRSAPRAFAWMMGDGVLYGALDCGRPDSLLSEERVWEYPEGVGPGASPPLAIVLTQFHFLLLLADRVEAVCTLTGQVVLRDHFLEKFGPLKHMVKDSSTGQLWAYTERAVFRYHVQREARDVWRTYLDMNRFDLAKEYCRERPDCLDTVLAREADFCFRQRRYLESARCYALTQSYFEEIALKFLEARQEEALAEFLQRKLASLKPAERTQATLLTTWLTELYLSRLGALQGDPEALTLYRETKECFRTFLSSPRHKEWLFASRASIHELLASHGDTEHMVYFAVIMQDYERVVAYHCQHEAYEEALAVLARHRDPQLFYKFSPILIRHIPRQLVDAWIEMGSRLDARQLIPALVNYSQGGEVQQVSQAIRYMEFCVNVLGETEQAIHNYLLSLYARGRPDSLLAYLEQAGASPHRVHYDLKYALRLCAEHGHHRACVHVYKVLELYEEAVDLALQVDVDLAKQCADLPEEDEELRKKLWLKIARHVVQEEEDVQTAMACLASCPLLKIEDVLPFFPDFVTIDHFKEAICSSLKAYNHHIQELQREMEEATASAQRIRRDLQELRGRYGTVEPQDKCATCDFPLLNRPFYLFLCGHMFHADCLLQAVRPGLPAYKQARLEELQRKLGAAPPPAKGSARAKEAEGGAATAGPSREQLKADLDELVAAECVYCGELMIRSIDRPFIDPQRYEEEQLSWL
Chain of UniProt Q9H270 (Q9H270 whole entry, looked up): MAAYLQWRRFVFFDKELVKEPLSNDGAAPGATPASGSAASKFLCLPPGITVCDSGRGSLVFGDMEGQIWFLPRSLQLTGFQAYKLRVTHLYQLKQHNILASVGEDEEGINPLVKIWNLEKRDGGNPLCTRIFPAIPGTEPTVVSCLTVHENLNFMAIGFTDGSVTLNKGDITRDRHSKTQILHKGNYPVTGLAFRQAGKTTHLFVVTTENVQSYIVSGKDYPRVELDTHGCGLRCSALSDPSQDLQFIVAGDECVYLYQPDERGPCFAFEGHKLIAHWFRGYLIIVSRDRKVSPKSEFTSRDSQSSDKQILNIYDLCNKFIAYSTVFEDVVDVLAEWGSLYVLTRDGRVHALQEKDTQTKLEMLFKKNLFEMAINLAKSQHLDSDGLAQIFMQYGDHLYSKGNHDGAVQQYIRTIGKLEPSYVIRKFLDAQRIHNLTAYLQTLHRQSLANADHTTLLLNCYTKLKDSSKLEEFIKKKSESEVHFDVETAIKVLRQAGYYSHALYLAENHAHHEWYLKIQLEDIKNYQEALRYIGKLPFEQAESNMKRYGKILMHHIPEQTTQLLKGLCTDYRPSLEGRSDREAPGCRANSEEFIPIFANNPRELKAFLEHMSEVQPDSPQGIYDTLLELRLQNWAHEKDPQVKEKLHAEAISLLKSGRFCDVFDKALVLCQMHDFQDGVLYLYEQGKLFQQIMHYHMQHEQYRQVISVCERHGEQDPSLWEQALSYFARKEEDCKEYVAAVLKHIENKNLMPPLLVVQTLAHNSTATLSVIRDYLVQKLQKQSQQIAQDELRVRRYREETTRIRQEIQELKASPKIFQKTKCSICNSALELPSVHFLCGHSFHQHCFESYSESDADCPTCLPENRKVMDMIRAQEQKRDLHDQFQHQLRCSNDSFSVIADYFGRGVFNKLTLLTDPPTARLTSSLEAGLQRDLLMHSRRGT
Chain of UniProt Q6NUM6 (Q6NUM6 whole entry): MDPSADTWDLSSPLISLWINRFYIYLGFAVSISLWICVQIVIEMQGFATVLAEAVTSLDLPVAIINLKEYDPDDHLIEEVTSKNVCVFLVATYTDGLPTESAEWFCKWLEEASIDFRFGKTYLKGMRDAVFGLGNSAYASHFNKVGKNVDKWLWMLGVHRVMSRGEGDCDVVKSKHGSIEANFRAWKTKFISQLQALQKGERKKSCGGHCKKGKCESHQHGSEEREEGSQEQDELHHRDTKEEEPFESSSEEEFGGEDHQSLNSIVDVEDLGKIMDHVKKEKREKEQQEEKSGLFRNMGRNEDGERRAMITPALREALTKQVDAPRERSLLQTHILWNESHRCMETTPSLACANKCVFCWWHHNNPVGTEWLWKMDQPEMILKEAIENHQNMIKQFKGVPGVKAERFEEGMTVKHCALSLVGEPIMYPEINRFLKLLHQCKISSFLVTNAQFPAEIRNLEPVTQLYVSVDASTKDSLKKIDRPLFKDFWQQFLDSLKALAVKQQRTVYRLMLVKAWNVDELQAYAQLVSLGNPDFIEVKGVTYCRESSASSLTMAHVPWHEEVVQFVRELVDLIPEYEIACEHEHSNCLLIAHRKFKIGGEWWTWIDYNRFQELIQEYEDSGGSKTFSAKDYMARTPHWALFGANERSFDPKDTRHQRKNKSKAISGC
Chain of UniProt Q9H4B7 (Q9H4B7 whole entry): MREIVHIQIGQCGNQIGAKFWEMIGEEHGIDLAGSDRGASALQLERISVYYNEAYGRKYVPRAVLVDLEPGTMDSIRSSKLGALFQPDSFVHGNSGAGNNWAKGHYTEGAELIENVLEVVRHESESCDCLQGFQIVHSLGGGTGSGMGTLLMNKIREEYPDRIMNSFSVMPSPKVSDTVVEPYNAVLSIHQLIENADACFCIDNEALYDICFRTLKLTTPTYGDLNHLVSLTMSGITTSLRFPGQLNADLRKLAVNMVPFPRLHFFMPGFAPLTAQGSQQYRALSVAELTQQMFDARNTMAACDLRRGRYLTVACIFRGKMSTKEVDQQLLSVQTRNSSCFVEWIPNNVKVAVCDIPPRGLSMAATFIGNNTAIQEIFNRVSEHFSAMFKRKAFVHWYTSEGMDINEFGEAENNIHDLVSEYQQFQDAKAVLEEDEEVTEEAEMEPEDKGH
Chain of UniProt Q9Y2K6 (Q9Y2K6 whole entry, looked up): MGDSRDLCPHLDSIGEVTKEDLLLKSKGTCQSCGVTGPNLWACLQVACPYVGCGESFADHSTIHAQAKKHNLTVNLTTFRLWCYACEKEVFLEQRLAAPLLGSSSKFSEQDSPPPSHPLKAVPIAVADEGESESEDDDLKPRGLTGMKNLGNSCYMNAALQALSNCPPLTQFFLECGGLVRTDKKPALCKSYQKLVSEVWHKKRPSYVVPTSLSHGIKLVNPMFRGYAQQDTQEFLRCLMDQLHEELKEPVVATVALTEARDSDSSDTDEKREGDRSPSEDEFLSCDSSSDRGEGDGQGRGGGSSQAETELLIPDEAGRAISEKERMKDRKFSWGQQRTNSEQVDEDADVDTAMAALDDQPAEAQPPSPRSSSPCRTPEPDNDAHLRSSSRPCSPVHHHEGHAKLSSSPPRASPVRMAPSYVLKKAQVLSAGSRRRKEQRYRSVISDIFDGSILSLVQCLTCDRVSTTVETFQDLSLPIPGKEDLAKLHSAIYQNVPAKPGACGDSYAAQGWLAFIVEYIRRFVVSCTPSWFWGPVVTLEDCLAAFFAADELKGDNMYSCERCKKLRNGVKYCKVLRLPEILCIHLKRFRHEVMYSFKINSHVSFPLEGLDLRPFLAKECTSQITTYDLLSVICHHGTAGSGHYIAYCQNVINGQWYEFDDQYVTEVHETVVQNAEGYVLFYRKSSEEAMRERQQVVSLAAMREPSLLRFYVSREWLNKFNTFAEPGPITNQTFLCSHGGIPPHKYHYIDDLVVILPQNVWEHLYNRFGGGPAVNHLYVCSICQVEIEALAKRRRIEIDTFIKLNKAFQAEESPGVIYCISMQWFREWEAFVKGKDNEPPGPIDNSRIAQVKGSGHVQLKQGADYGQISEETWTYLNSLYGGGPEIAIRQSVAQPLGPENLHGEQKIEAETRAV
Chain of UniProt Q9H6Y2 (Q9H6Y2 whole entry, looked up): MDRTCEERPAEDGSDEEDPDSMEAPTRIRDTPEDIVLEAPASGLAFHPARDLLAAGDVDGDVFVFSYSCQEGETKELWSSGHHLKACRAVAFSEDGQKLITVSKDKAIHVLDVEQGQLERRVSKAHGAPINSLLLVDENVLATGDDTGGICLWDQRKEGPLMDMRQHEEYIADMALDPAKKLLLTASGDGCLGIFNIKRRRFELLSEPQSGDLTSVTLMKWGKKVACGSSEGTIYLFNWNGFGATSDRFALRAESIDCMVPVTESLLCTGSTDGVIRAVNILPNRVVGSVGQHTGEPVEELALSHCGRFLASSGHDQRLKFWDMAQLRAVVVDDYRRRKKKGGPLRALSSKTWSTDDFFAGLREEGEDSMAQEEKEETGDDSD
Chain of UniProt Q99757 (Q99757 whole entry, looked up): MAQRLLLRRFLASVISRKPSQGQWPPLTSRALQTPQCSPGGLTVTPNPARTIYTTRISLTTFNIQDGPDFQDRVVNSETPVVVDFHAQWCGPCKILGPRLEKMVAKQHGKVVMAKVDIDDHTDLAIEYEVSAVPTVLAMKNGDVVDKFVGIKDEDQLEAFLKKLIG

Target	probe-labelled cysteine peptide fold change (10 µM)	probe-labelled cysteine peptide fold change (50 µM)
VARS_P26640_1185_CSIHLQLQGLVDPARELGK (UniProt P26640)	-0.114	-0.105
TTF2_Q9UNY4_1118_FVCEGTVEEK (UniProt Q9UNY4)	-0.132	-0.00382
UBE2O_Q9C0C9_598_VQSCPDPAVYGVVQSGDHIGR (UniProt Q9C0C9)	-0.0239	-0.0974
UBR4_Q5T4S7_4146_QAACTIVEALATIPSR (UniProt Q5T4S7)	0.0371	-0.0346
UBR2_Q8IWV8_1360_ILSDEDKPLFGPLPCR (UniProt Q8IWV8)	-0.139	-0.289
TRPM7_Q96QT4_1426_DQETVCSK (UniProt Q96QT4)	-0.118	-0.219
TUBB1_Q9H4B7_12_MREIVHIQIGQCGNQIGAK (UniProt Q9H4B7)	0.489	0.674
TXNRD1_Q16881_625_QLDSTIGIHPVCAEVFTTLSVTK (UniProt Q16881)	0.301	0.194
VPS13B_Q7Z7G8_3937_VACDVEVDGVR (UniProt Q7Z7G8)	0.0676	-0.592
TTC37_Q6PGP7_600_DFNCWESLGEAYLSR (UniProt Q6PGP7)	0.0103	-0.0643
TXNL1_O43396_135+137+149_AGCECLNESDEHGFDNCLR (UniProt O43396)	-0.02	-0.634
VCPIP1_Q96JH7_207+219_SQECLIPVHVDGDGHCLVHAVSR (UniProt Q96JH7)	-0.42	-1.06
UBA1_P22314_234_DNPGVVTCLDEAR (UniProt P22314)	0.0251	-0.108
WDR47_O94967_322_SLNPALDGLTCGLTSHDK (UniProt O94967)	0.104	-0.116
TSFM_P43897_149_FQLLVQQVALGTMMHCQTLK (UniProt P43897)	-0.117	-0.0693
UBR5_O95071_1382+1386_LDCFTHCLIVK (UniProt O95071)	0.374	0.564
WDFY1_Q8IWB7_189_LEQNTCSVITTLK (UniProt Q8IWB7)	0.462	0.551
UNC13D_Q70J99_255_CREDQWYPLEPR (UniProt Q70J99)	-0.0799	-0.0552
VAT1L_Q9HCJ6_253+255_ISAEGVDIVLDCLCGDNTGK (UniProt Q9HCJ6)	0.196	-0.072
VPS45_Q9NRW7_359_NLLEVSEVEQELACQNDHSSALQNIK (UniProt Q9NRW7)	0.273	-0.0913
UBR2_Q8IWV8_1332_VHPNEEDPRVPIMCWGSCAYTIQSIER (UniProt Q8IWV8)	-0.326	-0.616

Target	probe-labelled cysteine peptide fold change (10 µM)	probe-labelled cysteine peptide fold change (50 µM)
TUBG1_P23258_316_QTNHCYIAILNIIQGEVDPTQVHK<|>TUBG2_Q9NRH3_316_QTNHCYIAILNIIQGEVDPTQVHK (UniProt Q9NRH3+P23258)	0.00794	-0.013
VCPIP1_Q96JH7_219_SQECLIPVHVDGDGHCLVHAVSR (UniProt Q96JH7)	-0.566	-1.68
UBA7_P41226_223_DGDLVTFSGIEGMVELNDCDPR (UniProt P41226)	0.000986	0.0382
WDR91_A4D1P6_246_LGDSELAMVCSQR (UniProt A4D1P6)	-0.0616	-0.273
UBE2Z_Q9H832_243_NYNECIR (UniProt Q9H832)	-0.049	-0.0648
TTC14_Q96N46_165_DIAHLEITALCPLR (UniProt Q96N46)	0.0661	0.0914
VPS11_Q9H270_586_EAPGCR (UniProt Q9H270)	0.694	1.1
WDHD1_O75717_781_CVELADLMTQNAVNLAIK (UniProt O75717)	0.0994	0.0632
WDR70_Q9NW82_383_QAHDSGTDTSCVTFSYDGNVLASR (UniProt Q9NW82)	0.312	-0.591
TXNRD1_Q16881_339_EYCISSDDLFSLPYCPGK (UniProt Q16881)	0.364	0.552
XPC_Q01831_224_NNICSQPDLHAIGLSIIPAR (UniProt Q01831)	-0.0894	0.0467
USP40_Q9NVE5_50_NQGGTCYLNSLLQTLHFTPEFR (UniProt Q9NVE5)	-0.26	-0.513
TRMT1_Q9NXH9_376_FSAACGPPVTPECEHCGQR (UniProt Q9NXH9)	0.157	0.015
UBE2E1_P51965_131_IYHCNINSQGVICLDILK (UniProt P51965)	0.0832	0.188
TXNRD2_Q9NNW7_523_SGLDPTVTGCUG (UniProt Q9NNW7)	-0.465	-2
TXNL1_O43396_135+149_AGCECLNESDEHGFDNCLR (UniProt O43396)	0.0914	-0.234
UBR7_Q8N806_99+101_CDCGNSK (UniProt Q8N806)	-0.0898	-0.168
UGP2_Q16851_123_LNGGLGTSMGCK (UniProt Q16851)	-0.0886	-0.138
WDR55_Q9H6Y2_5_TCEERPAEDGSDEEDPDSMEAPTR (UniProt Q9H6Y2)	-0.76	-0.645
USP19_O94966_1017_LEDKGDTPLELGDDCSLALVWR (UniProt O94966)	-0.14	-0.0111
TRMT61A_Q96FX7_209_FCSFSPCIEQVQR (UniProt Q96FX7)	-0.023	-0.323

Target	probe-labelled cysteine peptide fold change (10 µM)	probe-labelled cysteine peptide fold change (50 µM)
UBR1_Q8IWV7_1726_LHLVWQQHCIIEEIAR (UniProt Q8IWV7)	-0.0216	0.0386
UAP1L1_Q3KQV9_271_LADPVFIGFCVLQGADCGAK (UniProt Q3KQV9)	-0.0621	-0.144
WDFY4_Q6ZS81_835_QWPDLEERMDEGDAAIMHPGVVCIMVR (UniProt Q6ZS81)	-0.279	-0.333
UBE2T_Q9NPD8_86_ICLDVLK (UniProt Q9NPD8)	-0.00663	0.103
VCP_P55072_105_LGDVISIQPCPDVK (UniProt P55072)	-0.0602	-0.113
TXNIP_Q9H3M7_49_ILACGVAK (UniProt Q9H3M7)	0.365	0.565
TYW1B_Q6NUM6_581_ELVDLIPEYEIACEHEHSNCLLIAHR (UniProt Q6NUM6)	0.268	0.256
UNK_Q9C0B0_100_YDEATGLCPEGDECPFLHR (UniProt Q9C0B0)	0.613	0.284
TTC27_Q6P3X3_374_NNPVHTLTEVELLAFTSCLLSQPK (UniProt Q6P3X3)	0.253	0.421
URB2_Q14146_1380_LHNVLFSILQCHPK (UniProt Q14146)	0.199	0.859
USP6_P35125_1036_AQAEPINLDSCLR (UniProt P35125)	-0.111	-0.0406
TTC28_Q96AY4_726_ALGNLGDIFICK (UniProt Q96AY4)	0.224	0.1
USP4_Q13107_7_AEGGGCR (UniProt Q13107)	0.644	0.609
WDR47_O94967_672_GSIYCVAWSPCGQLLATGSNDK (UniProt O94967)	-0.126	-0.567
WDFY4_Q6ZS81_1763_HHQEEVLQAGLCTEGALLLLEMLK (UniProt Q6ZS81)	0.571	0.181
WDR37_Q9Y2I8_329_TANLYDVETSELVHSLTGHDQELTHCCTHPTQR (UniProt Q9Y2I8)	0.0866	-0.193
TXNIP_Q9H3M7_36_VIVEVCEVTR (UniProt Q9H3M7)	0.136	0.375
WDR7_Q9Y4E6_326_ELLICPPVTR (UniProt Q9Y4E6)	0.0845	0.185
TSR1_Q2NL82_618_AKEELIFHCGFR (UniProt Q2NL82)	0.00999	0.0707
UAP1L1_Q3KQV9_271+278_LADPVFIGFCVLQGADCGAK (UniProt Q3KQV9)	0.0951	0.0877
USP20_Q9Y2K6_8_DLCPHLDSIGEVTKEDLLLK (UniProt Q9Y2K6)	-0.12	-0.352

Target	probe-labelled cysteine peptide fold change (10 µM)	probe-labelled cysteine peptide fold change (50 µM)
VEZF1_Q14119_327_TCMSEETSNQK (UniProt Q14119)	-0.186	-0.42
TXNRD1_Q16881_577_IICNTK (UniProt Q16881)	0.634	0.851
TXNRD2_Q9NNW7_279_GCAPSR (UniProt Q9NNW7)	0.829	0.386
URB1_O60287_315_ELVHNFLMDLCCSLK (UniProt O60287)	-0.0229	-0.0236
UNC45A_Q9H3U1_503_ALVGLCK (UniProt Q9H3U1)	0.0324	0.188
TYK2_P29597_1140_CPCEVYHLMK (UniProt P29597)	-0.0795	-0.214
TTC27_Q6P3X3_514_ETPSLYCLLGDVLGDHSCYDK (UniProt Q6P3X3)	-0.201	-0.392
TTF2_Q9UNY4_50_ATDIPVSHCLLHEDFVVELQGLLLPQDK (UniProt Q9UNY4)	0.0771	0.271
VPS72_Q15906_163_GPHCERPLTQEELLR (UniProt Q15906)	0.0992	-0.085
USP34_Q70CQ2_2033_CQVADMK (UniProt Q70CQ2)	0.0209	0.0671
UBAP1_Q9NZ09_243_ATLDFKPLHKPNGFITLPQLGNCEK (UniProt Q9NZ09)	-0.241	-0.382
VASP_P50552_7_SETVICSSR (UniProt P50552)	0.55	0.717
WDR12_Q9GZL7_185_ALHCCR (UniProt Q9GZL7)	0.0665	0.103
UHRF1_Q96T88_497_TAEQSCDQK (UniProt Q96T88)	0.0456	-0.184
VPS18_Q9P253_947_ADLDELVAAECVYCGELMIR (UniProt Q9P253)	0.712	0.481
UBR4_Q5T4S7_4839+4841_QMEELIEEPGLTCCICR (UniProt Q5T4S7)	0.337	0.209
VPS13C_Q709C8_2276+2289_GIEHSLIEENCGVVVESIQVTLECGLGHR (UniProt Q709C8)	0.105	-0.00969
VRK3_Q8IV63_128_TSCSPQK (UniProt Q8IV63)	0.0233	-0.142
TXN2_Q99757_90+93_VVNSETPVVVDFHAQWCGPCK (UniProt Q99757)	-0.411	-1.31
